The source of these data is the supplement of paper PMC7366291.

Counter-ions that a name gives are not always drawn. ± gives the standard deviation of the averaged measurements.

For this experiment, the system named is Danio rerio Tg(wt1b:EGFP) embryo, pronephros. Nature of the experiment: glomerular width (mean of left and right), fold change vs DMSO control; higher = wider glomerulus. The following applies: 25 µM; exposure: 24-48 hpf. A digest of the protocol: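 In HEPES-buffered E3 with 0.003% PTU and 0.5% DMSO, dechorionated Tg(wt1b:EGFP) zebrafish embryos were exposed to 25 μM compound from 24 to 48 hpf at 28.5°C. Pronephroi were then imaged dorsally at 470 nm in 10 z-slices, in 96-well plates filled with agarose. On maximum projections, a Fiji macro turned 16 manually placed reference points into distances and angles, and values more than 2 SD from the feature mean were excluded. Features are fold changes relative to the mean of DMSO-treated embryos from the same day.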
As for `CN(C)CCOC(c1ccc(Cl)cc1)c1ccccn1` (stereo not given) [Carbinoxamine maleate salt], the glomerular width is 0.999 ± 0.048.
Regarding `CCOC(=O)C1=C(C)NC(C)=C(C(=O)OC)C1c1cccc(Cl)c1Cl` (stereo not given) [Felodipine], the glomerular width was 0.634 ± 0.029.
Take `Cc1cc(/C=C/c2ccc3cc(N(C)C)ccc3[n+]2C)c(C)n1-c1ccccc1` [Pyrvinium pamoate]: the glomerular width was found to be 0.975 ± 0.021.
Consider `CC(=O)OCC(=O)[C@@]12N=C(C)O[C@@H]1C[C@H]1[C@@H]3CCC4=CC(=O)C=C[C@]4(C)[C@H]3[C@@H](O)C[C@@]12C` [Deflazacort], for which the glomerular width was found to be 1.06 ± 0.014.
For `COc1ccc(OC)c(C(O)CNC(=O)CN)c1` (stereo not given) [Midodrine hydrochloride], the glomerular width came to 1.2 ± 0.062.
Under `C[C@@H]1C[C@H]2[C@@H]3C[C@H](F)C4=CC(=O)C=C[C@]4(C)[C@@]3(F)[C@@H](O)C[C@]2(C)[C@@]1(O)C(=O)CO` [Flumethasone] stands 1.28 ± 0.012.
The compound `N/C(=N\C(=O)c1nc(Cl)c(N)nc1N)NCc1ccccc1` [Benzamil hydrochloride] gave a glomerular width of 1.05 ± 0.019.
For `C[C@H]1O[C@@H](O[C@H]2[C@@H](O)C[C@H](O[C@H]3[C@@H](O)C[C@H](O[C@H]4CC[C@@]5(C)[C@H](CC[C@@H]6[C@@H]5C[C@@H](O)[C@]5(C)[C@@H](C7=CC(=O)OC7)CC[C@]65O)C4)O[C@@H]3C)O[C@@H]2C)C[C@H](O)[C@@H]1O` [Digoxin], the glomerular width came to 1.08 ± 0.023.
In turn, `NC(Cc1cc(I)c(Oc2cc(I)c(O)c(I)c2)c(I)c1)C(=O)O` (stereo not given) [Thyroxine (L)] returned a glomerular width of 1.07 ± 0.046.
Under `CN(C)CCC=C1c2ccccc2C=Cc2ccccc21` [Cyclobenzaprine hydrochloride] stands 0.977 ± 0.043; under `CCCCOC(=O)c1ccc(O)cc1` [Butylparaben], 0.994 ± 0.022; under `COCC(=O)Nc1c(I)c(C(=O)NCC(O)CO)c(I)c(C(=O)N(C)CC(O)CO)c1I` (stereo not given) [Iopromide], 1.02 ± 0.041.
In the case of `O=c1cc(-c2ccc(O)c(O)c2)oc2cc(O)cc(O)c12` [Luteolin], the glomerular width turned out to be 0.9662 ± 0.004.
Compound `CCc1cccc(CC)c1NC(=O)CN(CC(=O)O)CC(=O)O` [Etifenin] displayed a glomerular width of 1.052 ± 0.01.
On to `CC(=O)/N=c1/sc(S(N)(=O)=O)nn1C` [Methazolamide], for which the glomerular width amounted to 1.14 ± 0.06.
Next, `Cc1cnc(C(=O)O)c[n+]1[O-]` [Acipimox]: 1.015 ± 0.0095; `CN(CCOc1ccc(CC2SC(=O)NC2=O)cc1)c1ccccn1` (stereo not given) [Rosiglitazone Hydrochloride]: 0.964 ± 0.03.
`CS(=O)(=O)c1ccc(C2=C(c3ccccc3)C(=O)OC2)cc1` [Rofecoxib] showed a glomerular width of 0.974 ± 0.11.
`CCN1CCC[C@H]1CNC(=O)c1c(O)c(Cl)cc(Cl)c1OC` [Raclopride] yielded a glomerular width of 0.903 ± 0.033.
As to `NCCC[C@H](N)CC(=O)N[C@H]1CNC(=O)[C@H]([C@H]2C[C@H](O)NC(N)=N2)NC(=O)/C(=C/NC(N)=O)NC(=O)[C@H](CO)NC(=O)[C@H](CO)NC1=O` [Viomycin sulfate], the glomerular width worked out at 0.86 ± 0.0024.
Take `Cc1cccc(C)c1NC(=O)CN1CCN(CCCC(c2ccc(F)cc2)c2ccc(F)cc2)CC1` [Lidoflazine]: the glomerular width amounted to 0.667 ± 0.014.
Under `CCN(CC)CCOC(=O)c1ccc(N)cc1` [Procaine hydrochloride] stands 1.057 ± 0.0024; under `CCOC(=O)Nc1ccc2c(c1)N(C(=O)CCN1CCOCC1)c1ccccc1S2` [Moricizine hydrochloride], 1.04 ± 0.013; under `C[C@H](Cc1cc2c(c(C(N)=O)c1)N(CCCO)CC2)NCCOc1ccccc1OCC(F)(F)F` [Silodosin], 0.985 ± 0.067.
`COc1ncnc(NS(=O)(=O)c2ccc(N)cc2)c1OC` [Sulfadoxine] came in with a glomerular width of 0.997 ± 0.062.
Take `CCC(=O)[C@@]1(C)[C@H](C)C[C@H]2[C@@H]3CCC4=CC(=O)C=C[C@]4(C)[C@H]3[C@@H](O)C[C@@]21C` [Rimexolone]: the glomerular width was 1.02 ± 0.017.
Next, `COC(=O)Nc1nc2cc([S+]([O-])c3ccccc3)ccc2[nH]1` (stereo not given) [Oxfendazol]: 1.05 ± 0.043; `Cc1oncc1C(=O)Nc1ccc(C(F)(F)F)cc1` [Leflunomide]: 1.19 ± 0.15.
For the compound `Clc1ccc(C(Cn2ccnc2)OCc2c(Cl)cccc2Cl)c(Cl)c1` (stereo not given) [Isoconazole], the glomerular width was 0.669 ± 0.052.
Under `Cc1cn([C@H]2C[C@H](N=[N+]=[N-])[C@@H](CO)O2)c(=O)[nH]c1=O` [Zidovudine, AZT] stands 1.06 ± 0.08; under `CN1C(C)(C)CCCC1(C)C` [Pempidine tartrate], 1 ± 0.032; under `CN(C)CCN(Cc1cccs1)c1ccccn1` [Methapyrilene hydrochloride], 0.99 ± 0.077.
As to `O=C(c1ccc(OCCN2CCCCC2)cc1)c1c(-c2ccc(O)cc2)sc2cc(O)ccc12` [Raloxifene hydrochloride], the glomerular width was 0.98 ± 0.059.
`CCCN(CCC)C(=O)C(CCC(=O)O)NC(=O)c1ccccc1` (stereo not given) [Proglumide] showed a glomerular width of 1.07 ± 0.049.
`NC(=O)c1cc[n+](CC2=C(C(=O)[O-])N3C(=O)[C@@H](NC(=O)[C@@H](c4ccccc4)S(=O)(=O)O)[C@H]3SC2)cc1` [Cefsulodin sodium salt]: the glomerular width turned out to be 1.08 ± 0.02.
The compound `O=C(NCCNCC(O)COc1ccc(O)cc1)N1CCOCC1` (stereo not given) [Xamoterol hemifumarate] gave a glomerular width of 0.983 ± 0.011.
With `CC(N/C(=N\C#N)Nc1ccncc1)C(C)(C)C` (stereo not given) [Pinacidil], the glomerular width turned out to be 1.05 ± 0.1.
Compound `CN(C)CCN(Cc1ccc(Cl)cc1)c1ccccn1` [Chloropyramine hydrochloride] registered a glomerular width of 1.07 ± 0.064.
As for `CN(C)[C@@H]1C(O)=C(C(N)=O)C(=O)[C@@]2(O)C(O)=C3C(=O)c4c(O)ccc(Cl)c4[C@@H](O)[C@H]3C[C@@H]12` [Demeclocycline hydrochloride], the glomerular width was determined as 0.999 ± 0.045.
In turn, `NS(=O)(=O)c1cc(C(=O)O)c(NCc2ccco2)cc1Cl` [Furosemide] came in with a glomerular width of 0.959 ± 0.097.
